FBA Mtb inh – Mtb fructose-bisphosphate aldolase inhibition; P9WQA3; purified M. tuberculosis FBA, fluorescence read-out; inhibition, % at 1 µM; actives 2.3% (n = 360,000); AID 588726; in the data active means inhibition above about 27%
RecA splice inh – Mtb RecA intein splicing inhibition; inhibition, % (no concentration beside the values); AID 2221; cell-free RecA intein splicing, fluorescence; actives 0.75% (n = 290,000); in the data active means inhibition above about 30%
Target sequence (P9WHJ3 whole entry, looked up, canonical isoform): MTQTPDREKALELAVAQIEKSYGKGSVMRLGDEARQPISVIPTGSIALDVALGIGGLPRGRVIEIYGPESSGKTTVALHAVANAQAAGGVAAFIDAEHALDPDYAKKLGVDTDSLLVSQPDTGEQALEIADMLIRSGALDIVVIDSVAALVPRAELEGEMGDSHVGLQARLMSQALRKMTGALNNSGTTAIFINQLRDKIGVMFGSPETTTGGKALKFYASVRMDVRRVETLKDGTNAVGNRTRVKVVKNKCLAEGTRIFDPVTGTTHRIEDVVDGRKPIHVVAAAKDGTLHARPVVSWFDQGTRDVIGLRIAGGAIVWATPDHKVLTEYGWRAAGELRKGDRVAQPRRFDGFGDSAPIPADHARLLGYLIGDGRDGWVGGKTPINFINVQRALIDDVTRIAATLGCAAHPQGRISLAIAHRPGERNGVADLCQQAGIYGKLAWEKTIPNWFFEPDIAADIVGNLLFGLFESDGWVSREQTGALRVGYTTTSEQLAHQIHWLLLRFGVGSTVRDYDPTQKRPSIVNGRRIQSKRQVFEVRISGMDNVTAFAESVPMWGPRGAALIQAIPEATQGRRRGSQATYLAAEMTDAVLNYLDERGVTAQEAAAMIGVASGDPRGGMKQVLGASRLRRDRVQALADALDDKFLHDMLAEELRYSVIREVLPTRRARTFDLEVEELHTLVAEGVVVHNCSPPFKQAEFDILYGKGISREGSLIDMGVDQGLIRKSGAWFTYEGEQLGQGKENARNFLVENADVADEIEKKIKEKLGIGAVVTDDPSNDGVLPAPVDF
CCHF vOTU inh – blocks the CCHF virus ovarian tumor domain protease | CCHFV vOTU protease, Pep-AMC fluorescence | inhibition, % at 11.5 µM | actives 0.55% (n = 370,000) | AID 651958
GDH-TPI counter – GDH-TPI coupled enzyme inhibition counter-screen | GDH-TPI coupled enzyme counterscreen, NADH absorbance | actives 1.2% (n = 360,000) | inhibition, % at 4.8 µM
Each line names hits and unclear results; the compound was inactive in the other large screens. Only some compounds are listed: those with a hit (about 4.2% of all), similar ones and a draw of the others. Unless noted, no stated cut-off is given here; in the data, active means inhibition above about 30%; inactive means the rest.

O=C(CSC1=NCCS1)Nc1ccc(S(=O)(=O)NC2CCCCC2)cc1	RecA splice inh 42
COc1ccc2cc(C=NS(=O)(=O)c3ccc(C)cc3)n(C)c2c1	GDH-TPI counter 35.5 (no result: RecA splice inh)
COCCN(CC1CCCN(C2Cc3ccccc3C2)C1)C(=O)CCC(N)=O (centres undefined)	none
O=c1c2cc([N+](=O)[O-])cc([N+](=O)[O-])c2[nH]n1-c1ccccc1	none
COc1ccc(C(C[N+](=O)[O-])c2c(C)cc3ccccn23)cc1 (centres undefined)	none
COCC1CCN(C(=O)c2ccc(OC3CCN(Cc4ccccn4)CC3)cc2)C1 (centres undefined)	none
O=C(CSC1=NCCS1)Nc1ccc(S(=O)(=O)N2CCCCCC2)cc1	RecA splice inh 33
O=C(N/N=C/c1cccc([N+](=O)[O-])c1)c1cc2c(ccc3ccccc32)o1	none
O=c1[nH]ncc(N/N=C/c2ccccc2)c1Cl	GDH-TPI counter 79.7
C=C[C@H]1[C@H](OC2OC(CO)C(O)C(O)C2O)OC=C(C(=O)OC)[C@H]1C[C@H]1CC(=O)C[C@H](CC(=O)CCc2ccc(O)cc2)O1 (some centres undefined)	none (no result: FBA Mtb inh, CCHF vOTU inh, GDH-TPI counter)
CCCCNC(=O)C1(C)CCCCN1C(=O)c1ccc2c(c1)C(C)(C)CCC2(C)C (centres undefined)	none (no result: RecA splice inh)
Cc1ccc2c(c1)cc1c(=O)n(CC(=O)N3CCCC3)nc(C)n12	none (no result: CCHF vOTU inh)
COc1cc2ccc(=O)oc2c(O[C@@H]2O[C@H](CO)[C@@H](O)[C@H](O)[C@H]2O)c1O	FBA Mtb inh 185.1
O=C(N/N=C/c1ccc2c(c1)OCO2)c1cccs1	GDH-TPI counter 35
CSc1nc(C(=O)N2CCCC(Nc3ccc(C)c(C)c3)C2)cs1 (centres undefined)	none
O=C(NCc1ccccc1)OCCCN1C(=O)CCC12CCCCC2	none (no result: FBA Mtb inh, RecA splice inh, GDH-TPI counter)
CC(C)CC1NC(C(=O)O)Cc2c1[nH]c1ccccc21 (centres undefined)	none
COc1ccc(C(C(=O)N(C)C2CCCC2)N(Cc2ccc(F)cc2)C(=O)c2csc3ccc(Cl)cc23)cc1OC (centres undefined)	none (no result: FBA Mtb inh, RecA splice inh, GDH-TPI counter)
Cc1cccc(OCC(=O)NNC(=O)c2cc(S(=O)(=O)N(C)C)ccc2N2CCCC2)c1	none (no result: RecA splice inh)
Cc1ccc(N=C2C(=O)Nc3ccccc32)cc1	none
O=C(CSc1ccc(F)cc1)Nc1cccc(S(=O)(=O)N2CCOCC2)c1	none (no result: RecA splice inh)
COc1nc(N)nc(N)c1NS(=O)(=O)c1ccc(C)cc1	none (no result: RecA splice inh)
COc1ccc(CNC(=O)COC(=O)[C@H](Cc2ccccc2)NC(=O)c2cccs2)cc1	none (no result: RecA splice inh)
COc1ccc(NC(=O)COC(=O)c2c(C)noc2C)cc1Cl	none (no result: RecA splice inh)
Cc1[nH]c2ccccc2c1C(=O)C(=O)N1CCN(c2cccc(Cl)c2)CC1	none
COc1ccc(COc2cc(-c3cccc(OC)c3)nc3ccc(NC(C)=O)cc23)cc1	FBA Mtb inh 136
Cn1nc([N+](=O)[O-])nc1Sc1nnc(-c2ccccc2)o1	RecA splice inh 32
CC(=O)Nc1ccc(C(C#N)=Cc2ccc(N(C)CCC#N)cc2)cc1	GDH-TPI counter 31 (no result: RecA splice inh)
CSc1ccc(S(=O)(=O)NCC(=O)OCC(=O)N(C)Cc2ccccc2)cc1[N+](=O)[O-]	none
COc1ccccc1C(=O)Nc1cccc2c1CCCC2	none
O=C(N/N=C/c1c[nH]c2ccc(Br)cc12)C1CC1	GDH-TPI counter 31.6
O=C(O)c1cccc(Cn2c(Cl)c(/C=N/NC(=O)c3ccco3)sc2=O)c1	GDH-TPI counter 46.5
O=c1[nH]ncc(NCCc2ccccc2)c1Cl	none
CCS(=O)(=O)NCCc1cc2cc(C)c(C)cc2[nH]c1=O	GDH-TPI counter 31 (no result: RecA splice inh)
CCC(C)NC(=O)c1c(N)n(CC2CCCO2)c2nc3ccccc3nc12 (centres undefined)	FBA Mtb inh 87.1
C[C@@H]1CN([C@@H](C)CO)C(=O)CCCn2nncc2CO[C@H]1CN(C)Cc1ccccc1	none (no result: RecA splice inh)
NC(=O)COc1c(-c2ccco2)oc2ccccc2c1=O	none
CC(=C\C(=O)O)/C(=C\c1cccc2ccccc12)C(=O)O	GDH-TPI counter 31
COc1ccccc1C(=O)NC(CCSC)C(=O)OCC(=O)N1CCN(S(=O)(=O)c2ccc(C)cc2)CC1 (centres undefined)	none (no result: RecA splice inh)
CCOC(=O)/C(=C/c1c[nH]c2ccccc12)NC(C)=O	GDH-TPI counter 38
N#CC(C#N)=C1C=CC=CN1/C(=C\c1ccco1)C(=O)c1ccc(Cl)cc1	GDH-TPI counter 44.4 (no result: RecA splice inh)
COc1ccc(/C=C/C(=O)NC(=S)Nc2ccc(S(=O)(=O)Nc3ccc(OC)nn3)cc2)cc1	GDH-TPI counter 39
COc1ccc(-c2nc(C#N)c(N3CCc4ccccc4C3)o2)cc1OC	FBA Mtb inh 150, GDH-TPI counter 41
Cc1c(C)c2c(OCC(=O)N[C@@H](C)C(=O)O)cc3c(c2oc1=O)CCC(C)(C)O3	FBA Mtb inh active
O=C(CCOc1ccccc1)Nc1ccccc1F	none (no result: CCHF vOTU inh)
O=C(N/N=C/C(Cl)=C/c1ccc([N+](=O)[O-])cc1)C(=O)Nc1cccc(C(=O)O)c1	GDH-TPI counter 37
COc1ccc(C(C)C)cc1S(=O)(=O)NC1CCCC1	none
c1coc(-c2nc3ccccc3nc2-c2ccco2)c1	CCHF vOTU inh 51
CCNC(=O)c1sc(=S)n(CC)c1N	GDH-TPI counter 31.8
COc1ccc2c(c1)c(=O)oc1cc(OCC(=O)N3CCCC(C)C3)ccc12 (centres undefined)	FBA Mtb inh 116.0
CCOc1ccc(S(=O)(=O)N2CCCCC2)cc1NC(=O)CN1C(=O)NC(C)(C2CC2)C1=O (centres undefined)	none (no result: RecA splice inh)
O=C(Nc1ccc2nc(-c3cccs3)c(-c3cccs3)nc2c1)NC1CC1	GDH-TPI counter 32
CC(=O)N/N=C/c1c(C)[nH]n(-c2ccccc2)c1=O	none (no result: RecA splice inh)
CCCCC(CCCCl)C(=O)Nc1ccccc1 (centres undefined)	none
COc1ccc(/C=C2\SC(N3CCc4ccccc4C3)=NC2=O)cc1	GDH-TPI counter 41
Cc1ccc(S(=O)(=O)NC(=O)c2ccc(-c3ccc(C)c4ccccc34)o2)cc1	FBA Mtb inh 130
CC1CN(S(=O)(=O)c2ccc(C(=O)Nc3nccs3)cc2)CC(C)O1 (centres undefined)	GDH-TPI counter 43
Cc1cc(C)n2nc(SCC(=O)Nc3ccc(F)c(F)c3F)nc2n1	none (no result: RecA splice inh)
Cc1cc(NC(=O)c2cc(-c3ccccc3C)nc3ccccc23)no1	none
COC(=O)CSc1nc2cc(OC)ccc2cc1C#N	none
CN1CC2(Cc3c1ccc1ccccc31)C(=O)OC(C)(C)OC2=O	FBA Mtb inh active
CC1Cc2nc(SCC(=O)NCc3ccccc3)n(Cc3ccccc3)c(=O)c2S1 (centres undefined)	GDH-TPI counter 34
Nc1nc(C(=O)N2CCOCC2)nn1C(=O)c1ccc(Cl)cc1	RecA splice inh 32
CC(=O)Nc1ccc(S(=O)(=O)Nc2nc3ccccc3nc2Nc2ccc(N)cc2)cc1	GDH-TPI counter 31.2
COc1ccc(C#Cc2c(-c3ccccc3)n(C)c3ccccc23)cc1	none (no result: RecA splice inh)
O=[N+]([O-])c1ccc(-c2nc(Cl)c3c(n2)CCCC3)o1	GDH-TPI counter 32 (no result: RecA splice inh)
CCOCCCNC(=O)c1c(N)n(-c2ccc(S(N)(=O)=O)cc2)c2nc3ccccc3nc12	FBA Mtb inh 33
CCSc1nc2ccc(OC)cc2cc1C#N	none
COc1ccc2c(c1)CNC2CS(=O)(=O)NCC(C)C (centres undefined)	none (no result: FBA Mtb inh, RecA splice inh, GDH-TPI counter)
Cc1cc(C)c(C)c(OCCCCN2CCCCC2)c1	none
N#C/C(=C/c1ccc2c(c1)OCO2)C(=O)Nc1ccc(O)cc1	RecA splice inh 59
COC(=O)CSc1nc2nc(-c3cccs3)cc(C(F)(F)F)c2c(=O)[nH]1	none
Cc1cc(C(=O)CCl)c(C)n1CCc1ccccc1	RecA splice inh 40.2 (no result: FBA Mtb inh, GDH-TPI counter)

Screening data deposited in PubChem BioAssay by several laboratories.
